SMILES strings stand for the structures. Among all 1,400 compounds or so, about 380 (27%) were called active. The list shows a part of the results. Values without a mark were called inactive.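 How the source made its calls: active means mean inhibition above 50% across duplicate retests at 10 µM; inactive means the rest.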

A short description of this assay: inhibition of NALP1/ASC/caspase-1 reporter signal in yeast, confirmation, NALP1 inhibitor project, S. cerevisiae, luminescence, single concentration (AID 488841).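 Further: plate controls were DMSO in galactose medium for no effect and cells in plain SD medium for full effect.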 The settings on record: S. cerevisiae NALP1/ASC/Caspase-1 reporter, beta-gal luminescence; at 10 µM; stronger effect = higher value.
For the compound `COc1ccc(OCC(O)Cn2c(=N)n(Cc3ccccc3)c3ccccc32)cc1` (stereo not drawn), the inhibition (as a rule, the drop in the measured response relative to a control, in per cent) is 27.4%.

As to `Cc1cc(SC#N)cc(C)c1NC(=O)CCl`, the inhibition was 21.6%.

With `O=C(c1cnn2ccccc12)N1CCc2ccccc21`, the inhibition is 58% (active).

For `NNC(=S)NCc1cccnc1`, the inhibition was 24.5%.

On to `COC(=O)c1ccccc1NC(=O)N1CCN(C/C=C/c2ccccc2)CC1`, for which the inhibition was 39.6%.

With `Cc1cc(C(C)(C)C)cc(C)c1S(=O)(=O)N1CC(=O)Nc2ccccc21`, the inhibition was 38.6%.

In the case of `O=C(COC(=O)CCC1CCCCC1)Nc1ccc(OC(F)F)cc1`, the inhibition was 19.5%.

As for `CC1CCN(CCOc2ccc(OCc3ccccc3)cc2)CC1`, the inhibition was 48.1%.

With `Cc1ccc(OCc2nc(-c3ccc(Cl)cc3)n[nH]2)cc1`, the inhibition is 66.9% (active).

With `Cc1cc(C)cc(N2C(=O)CC(Sc3ncn[nH]3)C2=O)c1` (stereo not drawn), the inhibition was 62.3% (active).

As for `Cc1cc(=O)n2ccccc2c1C#N`, the inhibition is 9.65%.

Regarding `CC1CCCC(C)N1C(=O)CN1CCN(c2nc(-c3ccc(F)cc3)cs2)CC1` (stereo not drawn), the inhibition was 19.6%.

`N=c1n(CC(=O)c2ccc([N+](=O)[O-])cc2)c2ccccc2n1Cc1ccccc1Cl`: the inhibition was 25.6%.

Regarding `O=C(Nc1ccc(C#Cc2ccccc2)cc1)C1CC1`, the inhibition is 56.5% (active).

Consider `Nc1ccc(C(=O)c2cccs2)cc1`, for which the inhibition is 44%.

Consider `CNC(=S)N/N=C/c1cc(Br)cc(Br)c1O`, for which the inhibition is 75.7% (active).

Regarding `O=C(O)CCCCc1nc2ccccc2s1`, the inhibition is 14.6%.

Consider `Cc1ccc(-n2nnnc2C(Cl)c2nnnn2-c2ccc(C)cc2)cc1`, for which the inhibition was 71.5% (active).

In the case of `O=S(=O)(c1ccc(Br)cc1)N1CCCN(Cc2cccc(F)c2)CC1`, the inhibition was 59.5% (active).

`CN(C)CCCN(C(=O)c1ccc2c(c1)CCCC2)c1nc2ccc(Cl)cc2s1`: the inhibition is 78.2% (active).

With `COC1=C(Nc2ccccc2)C(=O)c2ccccc2C1=O`, the inhibition was 17.4%.

For `COc1ccc(NC(=O)CC2Sc3ncnn3C2=O)cc1` (stereo not drawn), the inhibition is 59% (active).

As to `CSc1ccc(/C=C/C(=O)c2ccc(NC(C)=O)cc2)cc1`, the inhibition is 51% (active).

For the compound `CNc1nc(SCc2ccccc2Cl)nc2c1CCCC2`, the inhibition is 99% (active).

Take `N#Cc1cccc(N=Cc2c(O)ccc3ccccc23)c1`: the inhibition is 24.8%.

For `COc1cccc(CNc2ccc3c(c2)CCC3)c1`, the inhibition is 34.2%.

Turning to `Cc1ccc(NC(=O)c2cccc(S(=O)(=O)N(C)c3ccccc3)c2)cc1S(=O)(=O)N1CCOCC1`, the inhibition is 28.9%.

In the case of `COc1ccc(CNCCSc2nnnn2C)cc1OC`, the inhibition was 49%.

On to `CC(C)Sc1nnc([C@H](Cc2ccccc2)NC(=O)OC(C)(C)C)o1`, for which the inhibition was 30.7%.

In the case of `CCCCCCOc1ccc(-c2ccc(C#N)cn2)cc1`, the inhibition was 34.9%.

Regarding `O=C(Nc1ccc2c(c1)CCC2)c1ccccc1`, the inhibition is 73.4% (active).

As to `OCCn1c(-c2ccc(F)cc2)csc1=Nc1ccccc1`, the inhibition is 27.4%.

With `CCOc1ccc(CNC(=O)c2cc3oc4ccccc4c3n2C)cc1`, the inhibition is 7.2%.

On to `c1ccc(CCNc2nc(-c3cccnc3)cs2)cc1`, for which the inhibition was 32.7%.

Consider `Cc1cc(C)cc(NS(=O)(=O)c2ccc(NC(=S)Nc3ccccc3)cc2)c1`, for which the inhibition was 26.1%.

Take `COc1ccc(-c2cc(-c3cc(OC)ccc3O)[nH]n2)cc1`: the inhibition was 49.4%.

Take `CCC(=O)c1ccc(OCC(O)CN2CCN(c3cccc(C(F)(F)F)c3)CC2)cc1` (stereo not drawn): the inhibition is 49.5%.

With `O=[N+]([O-])c1ccc(N2CCN(C(=S)Nc3ccccc3)CC2)cc1`, the inhibition was 32%.

`Cc1cc(C)cc(NS(=O)(=O)c2ccc(NC(=S)NC(=O)c3ccc(Br)o3)cc2)c1`: the inhibition was 45.4%.

On to `Cc1nnc(-c2ccccc2)o1`, for which the inhibition is 31.1%.

For `CCOC(=O)c1cc(-c2ccc(OC)cc2)nc2c1c(C)nn2CCC#N`, the inhibition was 49.9%.

As for `CCCCNC(=O)C(=O)N/N=C/c1cccc(Br)c1`, the inhibition was 45.6%.

`COc1ccccc1N1C(=O)C2CCC(c3ccccc3)CC2C1=O` (stereo not drawn): the inhibition was 40.1%.

In the case of `CC(CCc1ccccc1)NC(=O)c1cc2sccc2n1C` (stereo not drawn), the inhibition was 46.2%.

Regarding `Cc1ccc(OC(=S)Nc2ccc(O)cc2)cc1`, the inhibition was 90.7% (active).

Consider `CC(C)(C)c1cc2cccnc2n1Cc1cccc(Cl)c1`, for which the inhibition is 35.9%.

`CCOc1cc(/C=N/NC(=O)c2nn(C)cc2Br)ccc1OCc1ccccc1Cl`: the inhibition is 20.8%.

Consider `Cc1ccccc1N=C/C=C1\N(C)c2ccccc2C1(C)C`, for which the inhibition was 31.9%.

In the case of `CCOC(=O)c1[nH]c2ccc(Br)cc2c1NC(=O)CCN1CCC(C)CC1`, the inhibition was 32.4%.

For the compound `Cc1ccc(NC(=O)CNc2ccc(OC(C)C)cc2)cc1`, the inhibition was 50.8% (active).

Take `C/C(=N\N(C)C)C1=C(O)c2ccccc2C1=O`: the inhibition was 29.9%.

For the compound `Cc1ccc(C(=O)CCC(=O)O)cc1`, the inhibition was 37%.

`COc1ccccc1NC(=O)c1ccc(C)s1`: the inhibition is 38.7%.

In the case of `CC(NC(=O)/C(C#N)=C/c1ccc(Cl)c([N+](=O)[O-])c1)c1ccccc1` (stereo not drawn), the inhibition was 51.1% (active).

On to `CC(C)C(=O)c1cc2c(cc1NC(=O)Nc1cccc3ccccc13)OCCO2`, for which the inhibition was 28.3%.

Regarding `O=C(CN1CCSC1=NCc1ccccc1)c1ccc(Cl)c(Cl)c1`, the inhibition is 52.2% (active).

With `O=c1ncn(-c2cccc(F)c2)c2ncccc12`, the inhibition was 37.1%.

Consider `Cc1ccc(-c2cc(NC(=O)CSc3n[nH]c(N)n3)n(-c3ccccc3)n2)cc1`, for which the inhibition is 24.2%.

For `c1ccc(-c2c(-c3ccccc3)n(Cc3ccco3)c3ncnc(NCCCn4ccnc4)c23)cc1`, the inhibition is 38%.

For `CCN(CC)S(=O)(=O)c1cccc(C(=O)Oc2cccc(NC(=O)c3cccs3)c2)c1`, the inhibition is 36%.

In the case of `Cc1ccc(NC2(C#N)C(=O)Nc3ccccc32)cc1` (stereo not drawn), the inhibition was 30.8%.

`CC(OC(=O)CC(NC(=O)c1ccccc1Cl)c1ccccc1)C(=O)Nc1cccc(Cl)c1Cl` (stereo not drawn): the inhibition was 29.8%.

For the compound `C/C(=N\Nc1nc2c(s1)CCCC2)c1ccccc1`, the inhibition is 29.5%.

(Values after PubChem BioAssay AID488841 (Sanford-Burnham Center for Chemical Genomics, 2010).)
